# The list is not random: actives were taken first. Their share in the collection is about 3.9%.
# ALR H2O2 inh = inhibitors of human ALR sulfhydryl oxidase, primary screen, biochemical, H2O2 detection, HRP-luminol luminescence, single point; 290,000 tested, 3.8% active; AID 485317, 2010; inhibition, % (no concentration beside the values); purified ALR, DTT oxidation;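 active means mean replicate inhibition above about 79%, with every replicate also reaching it, limit read from the data; inconclusive means only one of the two criteria met; inactive means mean below limit and not every replicate reaching it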
# Target sequence (P55789 whole entry, looked up): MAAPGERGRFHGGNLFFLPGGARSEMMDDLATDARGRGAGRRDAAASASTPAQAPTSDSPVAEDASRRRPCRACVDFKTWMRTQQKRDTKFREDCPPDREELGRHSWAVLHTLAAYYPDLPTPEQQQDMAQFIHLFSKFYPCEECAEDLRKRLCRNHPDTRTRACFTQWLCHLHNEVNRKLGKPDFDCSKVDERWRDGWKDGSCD
# UBC9 SUMO inh = inhibitors of in vitro SUMOylation cascade, primary screen, biochemical, HTRF, uHTS; SUMO-conjugating enzyme UBC9 (Homo sapiens), P63279; HTRF SUMOylation assay, SAE1/SAE2 + UBC9; inhibition, % at 35 µM; 290,000 tested, 0.36% active; AID 2006, 2009; in the data active means inhibition above about 50%, passing the limit was not always enough; inconclusive means no clear call, values can overlap the other calls
# Cardio protect = cardioprotection against H2O2-induced cell death, primary screen, uHTS, H9c2 cells, ATPLite luminescence. H9c2 cardiomyocytes, H2O2 injury protection, 2 h. protection from H2O2 cell death, % at 20 µM. AID 588492, 2011. 360,000 tested, 0.63% active;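 active means compounds giving at least 50% protection of heart cells from peroxide-induced death in the single-dose screen, raw or plate-pattern-corrected value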
# NTR1 ag = agonists of human NTR1, primary screen, imaging, U2OS cells, beta-arrestin-GFP, high content. NTR1-U2OS beta-arrestin-GFP spot imaging, agonist mode. activation, % at 20 µM. 330,000 tested, 0.17% active;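 active means activation at or above 40% of the spot to cytoplasm intensity ratio, with at least 20 cells analyzed; inconclusive means wells under 20 cells, flagged as cytotoxic or low count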
# Target sequence (P30989 whole entry, looked up): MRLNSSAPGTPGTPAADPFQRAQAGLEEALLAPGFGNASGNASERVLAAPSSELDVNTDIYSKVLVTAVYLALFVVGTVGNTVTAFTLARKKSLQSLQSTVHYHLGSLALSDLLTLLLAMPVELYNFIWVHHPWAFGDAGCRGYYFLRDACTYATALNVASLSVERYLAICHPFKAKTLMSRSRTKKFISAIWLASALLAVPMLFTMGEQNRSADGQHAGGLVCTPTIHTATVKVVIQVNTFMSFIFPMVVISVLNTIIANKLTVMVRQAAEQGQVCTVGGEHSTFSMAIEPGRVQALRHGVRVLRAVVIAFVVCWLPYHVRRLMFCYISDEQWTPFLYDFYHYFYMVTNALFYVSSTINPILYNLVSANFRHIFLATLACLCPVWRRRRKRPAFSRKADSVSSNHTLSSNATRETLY
# Numbers stand for hits; n = inactive; u = inconclusive; x = no result given.
SMILES,ALR H2O2 inh,UBC9 SUMO inh,Cardio protect,NTR1 ag
COc1cc(C(=O)NC(=S)NNC(=O)c2cnccn2)cc(OC)c1OC,96,n,n,n
Cc1cc(O)c(C=O)c2c1C(=O)Oc1c(CO)c(O)c3c(c1O2)C(O)OC3=O (stereo not given),99,96,n,n
CCN(CC)CCCN(C(=O)c1cccc(C)c1)c1nc(-c2ccc(OC)cc2)cs1,96.3,n,n,n
O=C(c1ccc(CS(=O)Cc2ccccc2Cl)o1)N1CCN(c2ccccn2)CC1 (stereo not given),99.0,n,n,n
CCOc1cc(CNc2cccc3[nH]c(C)nc23)ccc1OC,98.3,n,n,n
O=C1/C(=C/c2ccc(N3CCCC3)cc2)NC(=S)N1C1CC1,97,n,n,n
COc1cc(-c2csc(CCn3nc(C)cc3C)n2)cc(OC)c1OC,98.9,n,n,n
O=C(NCCS(=O)(=O)c1ccc(Br)cc1)c1ccccc1,n,n,n,n
Cc1ccccc1NCCC(=O)Nc1ccc(Cl)cc1,98,n,n,n
COC(=O)c1ccc(NC(=O)CSc2nc3ccccc3c(=O)[nH]2)cc1,n,n,n,n
COc1cccc(CNc2ccc(S(=O)(=O)Nc3nccs3)cc2)c1O,93,n,n,n
COc1ccc(NC(=O)c2sc(-c3ccccc3)nc2C)c(OC)c1,x,n,n,n
CCN(Cc1ccccc1)c1cc2c(c3c1ccn3C)C1CCC2O1 (stereo not given),x,x,n,x
Cn1nnnc1SCC(=O)Nc1ccccc1[N+](=O)[O-],x,n,n,n
O=C(NNC1=NCCCCC1)c1ccccc1,n,n,n,n
O=S(=O)(NNc1ccc(F)cc1F)c1cccc(Cl)c1,98,n,n,n
CCOC(=O)C1=C(c2ccccc2)NC(=O)NC1c1ccc(N(C)C)cc1 (stereo not given),99.0,n,n,n
O=C(NCC1CCCO1)C(=O)NCC(c1ccco1)N1CCN(c2ccccc2)CC1 (stereo not given),98.0,n,n,n
CCCC(=O)C1=C(O)C(C(=O)OC)C(C)(C)CC1=NC(C)(C)C (stereo not given),n,n,n,n
CCN1CCN(c2cc(C)c3cc(NC(=O)CCC(=O)N4CCN(c5ccccc5)CC4)ccc3n2)CC1,91,n,n,n
COc1cc(/C=N/Nc2ccccc2[N+](=O)[O-])cc(OC)c1O,n,n,n,n
OC(COCc1ccccc1)CN1CCCC1 (stereo not given),n,n,n,n
CCOC(=O)Nc1ccc2c(c1)ncn2C1CCCCC1,83.6,n,n,n
CCN(CC)CCNc1ncnc2c1[nH]c1ccc(OC)cc12,n,x,x,n
O=C(CN1CCN(c2ccc(F)cc2)CC1)Nc1cccnc1Cl,n,n,n,n
SMILES,ALR H2O2 inh,UBC9 SUMO inh,Cardio protect,NTR1 ag
COc1ccc(C(C)=O)cc1Cn1c(C)c(C(=O)NCc2ccc(C(F)(F)F)cc2)sc1=O,x,x,n,x
CCOC(=O)Nc1ccc2c(COC(=O)CNS(=O)(=O)c3cccc(Br)c3)cc(=O)oc2c1,n,n,n,n
Cc1nnc(SCC(=O)N(C)CC(=O)Nc2ccccc2Cl)s1,n,x,n,n
O=C(c1cccc(C(F)(F)F)c1)C1CCCN(Cc2cccn2-c2ccccn2)C1 (stereo not given),n,n,n,n
CCOc1ccc(N2C(=O)CSC2c2ccncc2)cc1 (stereo not given),100,n,n,n
CC(=O)N1CCN(c2ccc(NCc3ccc(Br)o3)cc2)CC1,99.4,x,n,n
Cc1ccc(C(=O)CSC2=C(C#N)C(c3ccco3)CC(=O)N2)c(C)c1 (stereo not given),92.4,n,n,n
O=C(O)c1cc(S(=O)(=O)Nc2ccc(N3CCCCC3)cc2)ccc1Cl,98.3,n,n,n
COC(=O)c1ccc(NC(=O)CSC2=NC(=O)C(c3ccccc3)C(=O)N2)cc1 (stereo not given),99,n,n,n
Cc1ccc2sc(N(CCCN(C)C)C(=O)c3ccc(S(=O)(=O)N4CCOCC4)cc3)nc2c1C,n,x,n,n
S=c1[nH]nc(-c2ccc(Cl)cc2Cl)n1-c1ccc(Cl)cc1,93.7,n,n,n
CC[n+]1c(/C=C2\Sc3ccccc3N2C)ccc2cccc(C)c21,x,n,n,x
O=S(=O)(C/C(=C/CO)S(=O)(=O)c1ccccc1)c1ccccc1,98.6,n,n,n
CCN(CC)CCn1c(SCC(=O)Nc2ccc(F)cc2)nc2c(sc3ccccc32)c1=O,99.0,n,x,n
Cc1ccc(C(=O)NCC(=O)OC(C)C(=O)Nc2ccc(N3CCOCC3)cc2)s1 (stereo not given),93.4,n,n,n
O=S1(=O)CC/C(=N\Nc2ccccc2)c2ccsc21,100.1,n,n,n
C/C=C/c1ccc(O)c(OC)c1,x,x,n,n
N#CCCCCn1c(-c2cncs2)nc2ccccc21,n,n,n,n
O=S(=O)(Nc1ccccc1F)c1ccc(Cl)nc1,x,x,n,n
COc1ccc(-c2cc(C(F)(F)F)n3nc(C(=O)NCc4ccco4)cc3n2)cc1,n,n,n,n
Cn1c(=O)[nH]c(=O)c2c1nc(SCC(=O)O)n2CCc1ccccc1,n,n,n,n
O=C(Nc1ccc(Cl)c(S(=O)(=O)N2CCOCC2)c1)c1cc(=O)[nH]c2ccccc12,n,x,n,n
CC(NC(=O)Nc1ccc(O)cc1)(C(F)(F)F)C(F)(F)F,98,n,n,n
COc1ccc(-c2nnc(NC(=O)c3ccc(S(=O)(=O)N4CCCc5ccccc54)cc3)o2)cc1,n,n,62.9,n
O=C(NNc1cccc(Cl)n1)c1cccnc1Cl,n,n,n,n
SMILES,ALR H2O2 inh,UBC9 SUMO inh,Cardio protect,NTR1 ag
COc1ccc(Oc2coc3c(CN(C)C)c(O)ccc3c2=O)cc1,x,n,n,n
O=C(N/N=C/c1ccc(O)c(O)c1)c1cc(-c2ccccc2)nc2ccccc12,n,n,61,n
COc1cccc(OC)c1C(=O)Nc1cc(C)nn1-c1nc2ccccc2[nH]1,n,n,77.2,n
COc1cc(NC(=O)c2ccccc2)c(OC)cc1NC(=O)CN1C(=O)NC2(CCCCC2)C1=O,n,x,n,n
Cc1ccc(C)c(OCC(=O)Nc2cc(NC(=O)COc3cc(C)ccc3C)cc(C(=O)O)c2)c1,n,n,n,n
CCC(C)C(=O)Nc1nc2c(s1)C(=O)CC(C)(C)C2 (stereo not given),n,n,n,n
COc1cc(NC(=O)c2ccc(S(=O)(=O)N(C)c3ccccc3)cc2)cc(OC)c1,x,x,n,n
COc1ccc(Oc2cnc3ccccc3n2)cc1,n,n,n,n
CCOc1cc(/C=N/NC(=O)CCCC(=O)NC2CCCCC2)ccc1O,99.0,n,n,n
CCNC(=S)/C(=C(/[O-])c1ccc([N+](=O)[O-])cc1)[n+]1ccccc1,99,n,n,n
COc1ccc(-c2nc(CN3CCN(Cc4ccccc4)CC3)c(C)o2)cc1,n,n,n,n
Oc1ccc(-c2n[nH]c(=S)n2Cc2ccccc2)cc1,97.3,n,n,n
CSc1ccc(C#N)cc1NC(=O)c1ccc(Cl)cc1Cl,n,n,n,n
Nc1cc(=O)[nH]c(SCCSc2ccccc2)n1,n,n,n,n

# Screens from PubChem BioAssay.
